Assay results taken from PubChem BioAssay AID2796 (The Scripps Research Institute Molecular Screening Center, 2010).
The whole screen tested about 320,000 compounds, of which about 8,000 (2.5%) were called active. Cut-off read from the data, not from the text of the source: active = activation above about 47%; inactive = the rest. The entries come from a sample that favours actives as a whole.

biological target: Aryl hydrocarbon receptor (Homo sapiens) (UniProt P35869); test: AHR activators, primary screen, cell-based, luminescence, luciferase reporter, human (AID 2796); conditions: AHR-responsive luciferase reporter cells, at 5 µM, active compounds read high;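 note: 0% = vehicle wells and 100% = reference agonist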
Sequence (P35869 whole entry, looked up): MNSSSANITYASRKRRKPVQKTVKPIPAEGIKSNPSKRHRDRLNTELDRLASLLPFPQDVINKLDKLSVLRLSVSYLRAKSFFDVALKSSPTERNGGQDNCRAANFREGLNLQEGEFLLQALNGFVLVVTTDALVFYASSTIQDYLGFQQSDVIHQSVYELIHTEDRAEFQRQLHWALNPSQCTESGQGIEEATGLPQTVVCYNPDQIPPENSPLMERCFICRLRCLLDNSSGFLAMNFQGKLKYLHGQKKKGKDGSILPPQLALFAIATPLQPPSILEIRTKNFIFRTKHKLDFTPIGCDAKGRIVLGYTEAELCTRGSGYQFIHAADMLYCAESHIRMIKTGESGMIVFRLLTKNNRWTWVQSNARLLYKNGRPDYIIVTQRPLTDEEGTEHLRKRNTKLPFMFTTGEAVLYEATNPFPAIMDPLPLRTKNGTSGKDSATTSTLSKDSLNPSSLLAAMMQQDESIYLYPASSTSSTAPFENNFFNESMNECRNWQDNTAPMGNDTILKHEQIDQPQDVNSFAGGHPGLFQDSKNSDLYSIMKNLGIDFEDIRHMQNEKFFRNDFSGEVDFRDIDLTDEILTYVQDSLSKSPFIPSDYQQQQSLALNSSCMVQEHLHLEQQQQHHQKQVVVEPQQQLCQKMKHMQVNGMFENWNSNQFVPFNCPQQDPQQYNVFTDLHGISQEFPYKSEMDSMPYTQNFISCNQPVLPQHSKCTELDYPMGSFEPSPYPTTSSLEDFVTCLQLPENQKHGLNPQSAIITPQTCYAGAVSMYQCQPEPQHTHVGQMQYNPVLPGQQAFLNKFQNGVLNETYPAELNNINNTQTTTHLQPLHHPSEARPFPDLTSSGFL

activation, active:
Cc1nc(-c2ccc(Cl)cc2)sc1C(=O)CBr 54.9%, COc1ccc(Cl)cc1NC(=O)CN(C)C(=O)CCCc1c[nH]c2ccccc12 51.8%, FC(F)(F)c1ccc2c3n(nc2c1)CCN=C3c1ccc(Cl)cc1 73.6%, NC(=O)c1ccccc1N=Cc1ccc2ccccc2c1 87.6%, CC1Cc2ccccc2N1CC(=O)Nc1ccc2c(c1)OC(F)(F)O2 (configuration not stated) 61.4%, O=C(Nc1ccc(C(F)(F)F)cc1)c1cccc(-n2cnnn2)c1 102%, CCOC(=O)c1ccc(-c2ccc(C(=O)Nc3cccnc3)o2)cc1 48.9%, Brc1ccc(C2=CC(c3ccco3)n3ncnc3N2)cc1 (configuration not stated) 95.6%, c1ccc2[nH]c(-c3nc4ccccc4[nH]3)nc2c1 71.2%, Cc1cc(C)nc(Nc2n[nH]c(-c3ccccc3N)n2)n1 67%, Oc1cccc2ccc(/C=C/c3ccc(Br)s3)nc12 52.2%, CCOC(=O)c1c(C2CC2)csc1NC(=O)CSCc1c(C)noc1C 74.2%, O=S(=O)(O)Oc1c[nH]c2ccccc12 66.7%, COc1cccc(OC)c1C(=O)Nc1sc2c(c1C(N)=O)CCCC2 49.1%, Cc1ccc(NC(=O)NNC(=O)c2sccc2-n2cccc2)cc1 85.8%, NC(=O)c1cc2ccccc2o/c1=N/NC(=O)c1cccc(F)c1 52.6%, Cc1[nH]n(C(N)=S)c(=O)c1N=Nc1ccc(Cl)cc1Cl 55.6%, Cc1nc(-c2ccccc2)cn2c1nc1ccccc12 77%

activation, inactive:
O=c1[nH]c(=S)[nH]c2[nH]c(=S)[nH]c12 0%, CCC(c1nnnn1Cc1ccco1)N(CCc1ccccc1)Cc1cc2cccc(C)c2[nH]c1=O (configuration not stated) 19.4%, CCOc1cc2[nH]c(=S)n(CCN3CCCCC3C)c(=O)c2cc1OCC (configuration not stated) 7.8%, O=C1NC[C@@H](Cc2ccc(O)cc2)N(CCc2cccc(F)c2)C1=O -0.45%, COc1ccc(C(=O)COC(=O)c2ccc3ccccc3n2)cc1 2.48%, CCc1nc(C)cn1S(=O)(=O)c1cc([N+](=O)[O-])ccc1Cl -0.55%, CC(C)CC(=O)NC(=S)Nc1ccc(F)cc1F -1.68%, O=C(Nc1ccc(C(=O)O)cc1)/C(=C\c1ccccc1)NC(=O)c1ccc(Br)cc1 -2.04%, COc1cccc(OC)c1C(=O)Nc1ccc(Cc2ccncc2)cc1 15.6%, O=C(c1c(F)cccc1Cl)N1CCN(S(=O)(=O)c2ccc3c(c2)OCCCO3)CC1 -0.63%, C=CCn1c(=NC(=O)c2ccc(S(=O)(=O)N3CCCC3)cc2)sc2cc(NC(C)=O)ccc21 1.47%, CCOC(=O)c1[nH]c2ccc(OC)cc2c1NC(=O)CCN1CCN(Cc2ccccc2)CC1 4.33%, COc1cc(/C=N/NC(=O)c2cccnc2)ccc1OC(=O)c1cccc(Br)c1 18.7%, CCc1nn(-c2cc(Oc3cccc4ccccc34)nc(-c3ccccc3)n2)c(N)c1C#N 10.9%, O=S(=O)(c1ccc(Br)cc1)c1nc(-c2ccccc2)oc1N1CCOCC1 3.81%, O=C(CN1CCN(S(=O)(=O)c2ccc(Cl)s2)CC1)NCc1ccc(Cl)cc1 -0.6%, COC(C(=O)Nc1ccc(S(=O)(=O)Nc2ccc(C)c(C)c2)cc1)c1ccccc1 (configuration not stated) -0.6%, CC(=O)Oc1cccc(C(=O)Nc2ccccc2NC(=O)c2cccc(OC(C)=O)c2)c1 2.51%, Cc1nn(-c2cc(Cl)ccc2N)c(=O)c2ccccc12 0.58%, O=c1[nH]c(N2CCOCC2)nc2ccccc12 2.44%, Cc1cc(O)ccc1NC1=CC(=O)CC(C)(C)C1 15.2%, COc1ccc(C(CNC(=O)c2cccc(S(=O)(=O)Nc3ccccc3Cl)c2)N2CCOCC2)cc1 (configuration not stated) 8.55%, O=C(CSc1n[nH]c(-c2cccnc2)n1)Nc1ccnc2ccccc12 8.3%, COc1cccc(N2C(=O)CN(Cc3ccccc3)C2=S)c1 1.66%, COCCN(Cc1ccccc1)C(=O)Cc1ccc(S(=O)(=O)N2CCOCC2)s1 0.03%, COC(=O)/C(=C\Nc1ccccc1)NC(=O)c1ccc(Cl)cc1Cl 1.34%, Cn1ccc(=Nc2ccc(NC(=O)c3ccc(N=c4ccn(C)c5ccc([N+](=O)[O-])cc45)cc3)cc2)cc1 2.76%, O=C(O)c1cc(S(=O)(=O)NC2CCCc3ccccc32)ccc1O (configuration not stated) -0.8%, O=C(NCc1ccco1)c1nc2ncccn2n1 -0.33%, Cn1c(SCC(=O)c2ccc(F)cc2)nnc1-c1ccccn1 -0.55%, CCOc1ccc(N(CC)S(=O)(=O)c2cccc3nsnc23)cc1 5.33%, COc1ccc(N2C(=O)C3C(C2=O)C(C(=O)c2ccccc2)N2CCCC32)cc1 (configuration not stated) 5.21%, O=C(Nc1cccc2cccnc12)c1cccc(N2C(=O)CCC2=O)c1 -2.04%, COc1ccc(CCc2nc(-c3cccs3)no2)cc1 1.87%, CCOc1cc(-c2cc(-c3ccc(NC(C)=O)cc3)nc(N)c2C#N)ccc1O 8.37%, Fc1ccc(NC(=S)N2CCc3[nH]c4ccccc4c3C2)cc1 5.41%, COc1ccc(C(=O)NC(=S)Nc2ccccc2N2CCN(S(C)(=O)=O)CC2)cc1OC 0.97%, O=C(COC(=O)c1cccnc1Cl)NC(=O)NC1CCCCC1 -1.66%, CC(OC(=O)c1c(F)cccc1F)C(=O)NCCC1=CCCCC1 (configuration not stated) 1.47%, CCC(C)c1ccc(NC(=O)COC(=O)C2CCCC2)cc1 (configuration not stated) -0.7%, Cc1ccc(C(=O)Nc2ccc3c(c2)OCO3)cc1S(=O)(=O)N1CCCCC1 38.4%, CCCCNC(=O)N1CCCC(N(C)CCc2ccc(OC)c(OC)c2)C1 (configuration not stated) -0.75%, COc1ccc(CCNC(=O)CN2C(=O)CCSc3ccccc32)c(OC)c1 -0.88%, Fc1ccc(-c2csc(-c3ccc(C4SCCS4)cc3)n2)cc1F 27.6%, Cc1cnc(C(=O)OCC(=O)Nc2ccc(Cl)cc2Cl)cn1 2.01%, CC(C)C(=O)Nc1c(O)c2ccccc2[nH]c1=O -0.12%, CCOc1ccc(C2c3[nH]c4ccccc4c3CCN2Cc2cccn2-c2ncccn2)cc1 (configuration not stated) 26.3%, O=C(O)CCCn1cc(NC(=O)COc2cccc(Cl)c2)cn1 -1.62%, COc1ccc(NCCc2ccccn2)cc1 4.86%, CCCN(C(=O)CSc1nnc(N)s1)c1c(N)n(Cc2ccccc2)c(=O)[nH]c1=O 0.7%, O=C1c2cccc3cccc(c23)C(=O)N1c1cccc(O)c1 -1.76%, CC(NC(=O)COC(=O)Cn1cc(C(F)(F)F)ccc1=O)c1ccccc1 (configuration not stated) -0.22%, Cc1ccc2c(N)c(C(=O)c3ccccc3)sc2n1 46.1%, CCc1ccc(N(C(=O)c2csnn2)C(C(=O)NC2CCCCC2)c2ccncc2)cc1 (configuration not stated) 3.1%, CCOC(=O)N1CCN(S(=O)(=O)N2CCCC(C(=O)NCCCN3CCC(C)CC3)C2)CC1 (configuration not stated) 0.65%, Nc1cccc(-c2cc(-c3ccccc3)nc(-c3cccc(N)c3)n2)c1 27.6%, O=C(COC(=O)c1ccc(O)cc1O)NNC(=O)c1cccs1 0.36%, CCn1c(=O)c(C(=O)NCc2ccc3c(c2)OCO3)c(O)c2ccccc21 1.55%, CCn1c(CN2C(=O)CSc3ccccc32)n[nH]c1=S 1.51%, COc1ccccc1NC(=O)CSc1nnc(Cn2nnc(-c3ccccc3)n2)n1-c1ccccc1 -0.61%, COc1ccccc1CCNC(=O)CN1C(=O)NC2(CCCC2)C1=O -2.06%, Cc1nn(C)c(Cl)c1CN1CCC(Oc2ccc(C(=O)N3CCCC3)cc2)CC1 -2.1%, C=CCC[C@@H](Cc1ccc(F)cc1)C(=O)O[C@H](CNC(=O)[C@H](CC=C)CC(=O)N(CCO)Cc1ccccc1)c1ccccc1 -0.27%, Cc1noc(C)c1S(=O)(=O)N(C)C[C@H]1Oc2c(NC(=O)Nc3ccc4c(c3)OCO4)cccc2C(=O)N([C@H](C)CO)C[C@@H]1C 0.19%, CCOC(=O)CSc1ccccn1 -0.06%, CCC(=O)c1ccc(OCC(=O)OCC(=O)N2CCc3ccccc3C2)cc1 -1.4%, COc1cc(/C=N/NC(=O)CNC(=O)c2ccncc2)ccc1OC(C)=O 0.59%, O=C(NC(=S)N1CCc2ccccc21)c1ccco1 8.66%, O=C(CCNS(=O)(=O)c1ccc(Br)cc1)NCC1CCCO1 (configuration not stated) 0.8%, Cc1cc(/C=C2/NC(=O)NC2=O)c(C)n1-c1cccnc1 26.3%, CN(C)Cc1c(C#N)c2ccccc2n1C 1.2%, O=C(CCNC(=O)c1ccccc1Cl)NN=Cc1ccco1 -0.2%, C[C@@H]1CN([C@H](C)CO)C(=O)c2cc(NC(=O)NC3CCCCC3)ccc2O[C@H]1CN(C)S(C)(=O)=O -0.98%, O=C(Nc1cccc(S(=O)(=O)NC2=NCCC2)c1)c1ccc(F)cc1F 1.17%, CCOCCCN(C)C1CCN(C(=O)c2oc3ccccc3c2NC(=O)COc2cccc(C)c2)CC1 -0.33%, O=C(Nc1sc2c(c1C(=O)O)CCC2)c1ccccc1F 13.6%, NC(=O)c1oc2ccccc2c1NC(=O)Cc1ccccc1 0.99%, CC1CCN(c2ccc([N+](=O)[O-])c(SCCO)c2)CC1 13.1%, COc1ccc(NC(=O)C(CC(C)C)NC(=O)C2CCC(C)CC2)cc1 (configuration not stated) 1.21%
